USP8 block = inhibitors of human USP8 deubiquitinase. Ubiquitin carboxyl-terminal hydrolase 8 (Homo sapiens), P40818. purified USP8, Ub-rhodamine cleavage fluorescence, 30 min. inhibition, % at 20 µM. 4.2% of 47,000 active
USP30 inh = inhibitors of human USP30 deubiquitinase; 5.3% of 47,000 active; inhibition, % at 25 µM; purified USP30, Ub-rhodamine cleavage fluorescence; AID 1645860, 2021; Ubiquitin carboxyl-terminal hydrolase 30 (Homo sapiens), Q70CQ3
Target sequence (Q70CQ3 whole entry, looked up): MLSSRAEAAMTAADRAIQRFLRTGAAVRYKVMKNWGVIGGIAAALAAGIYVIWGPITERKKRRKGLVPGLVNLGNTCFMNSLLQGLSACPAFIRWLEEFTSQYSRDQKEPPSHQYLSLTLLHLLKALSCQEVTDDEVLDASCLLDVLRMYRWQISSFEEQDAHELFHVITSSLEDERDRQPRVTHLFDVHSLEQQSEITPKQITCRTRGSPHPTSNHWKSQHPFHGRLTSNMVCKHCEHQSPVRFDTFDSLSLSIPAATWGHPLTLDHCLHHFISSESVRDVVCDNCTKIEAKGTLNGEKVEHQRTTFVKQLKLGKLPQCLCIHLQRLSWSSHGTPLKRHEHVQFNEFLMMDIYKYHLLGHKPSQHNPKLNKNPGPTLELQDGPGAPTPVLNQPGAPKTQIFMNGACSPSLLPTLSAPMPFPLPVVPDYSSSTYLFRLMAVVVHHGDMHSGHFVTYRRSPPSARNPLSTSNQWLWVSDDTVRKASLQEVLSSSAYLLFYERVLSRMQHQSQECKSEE
USP17 inh = inhibitors of human USP17 deubiquitinase; AID 1645855, 2021; Ubiquitin carboxyl-terminal hydrolase 17-like protein 5 (Homo sapiens), A8MUK1; inhibition, % at 50 µM; purified USP17, Ub-rhodamine cleavage fluorescence, 3 h; 6.5% of 47,000 active
Active calls of the source: *. A selection: hits, their analogues and other compounds. The true share with any hit is near 12%. Cut-off read from the data, not from the text of the source: active = inhibition above about 30%; inactive = the rest.

What do the screens show for `Cc1ccc2nc(-c3ccccc3O)c(NCCc3ccccc3)n2c1`?
USP8 block: 80*; USP30 inh: -12; USP17 inh: 16

Results for Cc1ccc(NC(=O)c2noc3c2CCc2sccc2-3)cc1Cl ?
USP8 block: 20; USP30 inh: 20; USP17 inh: 13

How did CCc1noc(C)c1C(=O)N1CCOC(c2nc(C(C)(C)C)n[nH]2)C1 (configuration not stated) do in these assays?
USP8 block: -5; USP30 inh: -2; USP17 inh: -4

How did O=C(C1CCC1)N1CCC(c2nc3c(nnn3Cc3c(F)cccc3Cl)c(=O)[nH]2)CC1 do in these assays?
USP8 block: 0; USP30 inh: 6; USP17 inh: -5

What do the screens show for `Cc1ccc2nc(NC(=O)Cc3c[nH]c4ccccc34)sc2c1`?
USP8 block: -9; USP30 inh: 0; USP17 inh: -8

How did CC(Nc1ccc2c(c1)OCO2)C(=O)Nc1cccc(S(=O)(=O)N2CCOCC2)c1 (configuration not stated) do in these assays?
USP8 block: -39; USP30 inh: -76; USP17 inh: -14

Results for CCCNc1cc(-c2ccccc2)nc2nc(-c3cccnc3)nn12 ?
USP8 block: 4; USP30 inh: 30; USP17 inh: 54*

What do the screens show for `CCc1cc(C(=O)NCc2cccnc2)nc2cc(-c3ccccn3)nn12`?
USP8 block: 2; USP30 inh: 21; USP17 inh: 0

Results for CC(=O)c1c(O)c2ccccc2n(Cc2ccccc2)c1=O ?
USP8 block: 36*; USP30 inh: -77; USP17 inh: -32

Results for O=C(Cn1cc(S(=O)(=O)Cc2ccc(Cl)cc2)c2ccccc21)N1CCCCCC1 ?
USP8 block: -4; USP30 inh: 13; USP17 inh: -3

How did Cc1cccc(OCC(=O)Nc2nnc(-c3cccs3)s2)c1 do in these assays?
USP8 block: -57; USP30 inh: -334; USP17 inh: -61

Results for O=C(CN(C1CCCCC1)S(=O)(=O)c1ccc(Br)cc1)N1CCN(c2ccccc2)CC1 ?
USP8 block: -6; USP30 inh: -27; USP17 inh: -18

What do the screens show for `CCc1ccccc1C(=O)N1CCN(C2CCN(Cc3ccc4nonc4c3)CC2)C(=O)C1`?
USP8 block: 12; USP30 inh: 10; USP17 inh: -1

How did COc1cc(OC)cc(C(=O)Nc2cccc(CCc3nc4ccccc4[nH]3)c2)c1 do in these assays?
USP8 block: 0; USP30 inh: 13; USP17 inh: 9

How did CCOC(=O)c1ccc2nc(NC(=O)Cc3cccc4ccccc34)sc2c1 do in these assays?
USP8 block: 16; USP30 inh: 36*; USP17 inh: 11

How did CCN(CCCNC(=O)CCc1nnc2n(Cc3ccccc3)c(=O)c3ccccc3n12)c1cccc(C)c1 do in these assays?
USP8 block: 10; USP30 inh: 42*

How did CNC(=O)c1cc2nc(N(C)C)n(-c3ccc(OC)cc3)c2s1 do in these assays?
USP8 block: 78*; USP30 inh: 8; USP17 inh: 46*

What do the screens show for `COc1ccc(OCC(=O)Nc2nnc3n2CCCS3)cc1`?
USP8 block: -29; USP30 inh: -11; USP17 inh: -11

Results for Fc1cc(F)cc(-c2noc3ncnc(NCCN4CCCCC4)c23)c1 ?
USP8 block: 13; USP30 inh: 11

Results for O=C(Nc1ccccc1-c1nc2ccccc2[nH]1)c1sc2ccccc2c1Cl ?
USP8 block: 59*; USP30 inh: 4; USP17 inh: 83*

How did Cc1ccc(C)c(NC(=O)CSc2nnc(-c3ccccn3)n2Cc2ccco2)c1 do in these assays?
USP8 block: 13; USP30 inh: 62*; USP17 inh: 39*

What do the screens show for `N#CCN1CC[C@@]2(O)CCCC[C@H]2C1c1ccc2c(c1)OCO2` (some centres not stated)?
USP8 block: -14; USP30 inh: -2; USP17 inh: -5

How did CC(=O)N1Cc2cc(C)ccc2OC2(CCN(CC(=O)N3CCC(C)CC3)CC2)C1 do in these assays?
USP8 block: -3; USP30 inh: 18; USP17 inh: 0

Results for O=C(c1ccc2ccccc2c1)N(CC1CCCO1)c1nc2ccccc2s1 (configuration not stated) ?
USP8 block: 19; USP30 inh: 2; USP17 inh: 3

How did Cc1cc(-c2ccc(S(=O)(=O)NCc3ccccn3)s2)on1 do in these assays?
USP8 block: 1; USP30 inh: -12; USP17 inh: -13

Results for CC(C)c1cc(NCc2ccco2)n2nc(-c3cccnc3)nc2n1 ?
USP8 block: 9; USP30 inh: 37*; USP17 inh: 31*

Results for CC(C)c1ccc(NC(=O)C2CCN(S(=O)(=O)c3cccc4cnccc34)CC2)cc1 ?
USP8 block: -12; USP30 inh: 5; USP17 inh: -8

Results for CCCCOc1cccc(C(=O)Nc2ccc(OCC)c3ncccc23)c1 ?
USP8 block: 83*; USP30 inh: 1; USP17 inh: 47*

What do the screens show for `COc1cccc(CNC(=O)c2ccc(Cn3cncn3)cc2)c1`?
USP8 block: 5; USP30 inh: 29; USP17 inh: 8

Results for O=C(CCc1nc2ccccc2c(=O)[nH]1)Nc1ccc(Cl)cc1 ?
USP8 block: 0; USP30 inh: -28; USP17 inh: -49

What do the screens show for `O=C(Nc1ccc2c(c1)OCO2)c1cc(CN2CCCC2)on1`?
USP8 block: 53*; USP30 inh: -24; USP17 inh: 35*

Results for COc1ccc(C(=O)N2CCC(c3nc4c(nnn4Cc4cc(C)ccc4C)c(=O)[nH]3)CC2)cc1 ?
USP8 block: 6; USP30 inh: 30*; USP17 inh: 36*

How did Cc1cccc(C)c1NC(=O)C(C)n1c(C)nc2onc(C)c2c1=O (configuration not stated) do in these assays?
USP8 block: 8; USP30 inh: 43*

Results for CC1=C(c2ccc(F)cc2)S(=O)(=O)N=C1Nc1cccc(F)c1 ?
USP8 block: 9; USP30 inh: 10; USP17 inh: -45

How did CN1CCCC(OC(=O)c2cc(Cl)cc(Cl)c2)C1 (configuration not stated) do in these assays?
USP8 block: 32*; USP30 inh: 33*

Results for O=C(C1CCCC1)N1CCCC(c2nn(CCOc3ccccc3)c3nccnc23)C1 (configuration not stated) ?
USP8 block: 0; USP30 inh: 0; USP17 inh: -6

Results for Cc1cc(C(=O)Nc2nc3c(s2)CN(C(=O)/C=C/c2ccco2)CC3)no1 ?
USP8 block: -10; USP30 inh: -77; USP17 inh: 35*

How did O=C(CSc1nnc(C2CC2)n1Cc1ccccc1)Nc1ccc(N2CCCC2=O)cc1 do in these assays?
USP8 block: 17; USP30 inh: 29; USP17 inh: 44*

How did COc1ccc(C(C)=O)cc1CC(C(=O)Nc1ccc2c(c1)OCO2)C(=O)c1ccccc1 (configuration not stated) do in these assays?
USP8 block: -6; USP30 inh: 9; USP17 inh: 10

Screens (PubChem BioAssay)
